# Measured values as given in the supplement of paper PMC6555819.
# Key:
# Experiment in all cases: PBM binding z-score (relative to random genomic background probes); higher = stronger binding; sequences stand for … in GC…GCGATTGACAGCGTAGAATGAAGG
# [1] = tested on: FXR:RXRa (NR concentration 270 nM, RXRa partner concentration 90 nM)
# In short: (§1)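 Antibodies against each partner of ligand-free nuclear receptor dimers (one per run) detected binding on custom Agilent 4×180K protein-binding microarrays after 1 h incubation. The double-stranded probes had 34-nt variable regions carrying direct-repeat seeds, single-nucleotide variants, half-site ablations and random human genomic background sequences. Binding z-scores, from regression-normalized fluorescence, use the random background probes as reference.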
# [2] = tested on: LXRa:RXRa (NR concentration 270 nM, RXRa partner concentration 90 nM)
# In short: as §1
# [3] = tested on: LXRa homodimer (NR concentration 270 nM)
# In short: as §1
# [4] = tested on: LXRb:RXRa (NR concentration 270 nM, RXRa partner concentration 90 nM)
# In short: as §1
# [5] = tested on: LXRb homodimer (NR concentration 270 nM)
# In short: as §1
# [6] = tested on: PPARa:RXRa (NR concentration 270 nM, RXRa partner concentration 90 nM)
# In short: as §1
# [7] = tested on: PPARg:RXRa (NR concentration 180 nM, RXRa partner concentration 90 nM)
# In short: as §1
# [8] = tested on: PPARg:RXRa 270nM:90nM, anti-RXR (NR concentration 270 nM, RXRa partner concentration 90 nM)
# In short: as §1
# [9] = tested on: PPARg:RXRa 30nM:10nM, anti-RXR (NR concentration 30 nM, RXRa partner concentration 10 nM)
# In short: as §1
# [10] = tested on: PPARg:RXRa 90nM:30nM, anti-RXR (NR concentration 90 nM, RXRa partner concentration 30 nM)
# In short: as §1
# [11] = tested on: PPARg:RXRa DBDmut IVT, anti-RXR (DBD mutation: RXRa K156A/R161A, NR concentration 270 nM, RXRa partner concentration 90 nM)
# In short: as §1
# [12] = tested on: PPARg:RXRa IVT, anti-PPARg (NR concentration 270 nM, RXRa partner concentration 90 nM)
# In short: as §1
# [13] = tested on: PPARg DBDmut:RXRa IVT, anti-PPARg (DBD mutation: PPARg1 K132A/R137A, NR concentration 270 nM, RXRa partner concentration 90 nM)
# In short: as §1
# [14] = tested on: PPARg DBDmut IVT, anti-PPARg (DBD mutation: PPARg1 K132A/R137A, NR concentration 270 nM)
# In short: as §1
# [15] = tested on: PPARg homodimer (NR concentration 180 nM)
# In short: as §1
# [16] = tested on: PXR:RXRa (NR concentration 270 nM, RXRa partner concentration 90 nM)
# In short: as §1
# [17] = tested on: PXR homodimer (NR concentration 270 nM)
# In short: as §1
# [18] = tested on: RARa:RXR (NR concentration 270 nM, RXRa partner concentration 90 nM)
# In short: as §1
# [19] = tested on: RARa homodimer (NR concentration 270 nM)
# In short: as §1
# [20] = tested on: RARb:RXRa (NR concentration 270 nM, RXRa partner concentration 90 nM)
# In short: as §1
Sequence,PBM binding z-score [1],PBM binding z-score [2],PBM binding z-score [3],PBM binding z-score [4],PBM binding z-score [5],PBM binding z-score [6],PBM binding z-score [7],PBM binding z-score [8],PBM binding z-score [9],PBM binding z-score [10],PBM binding z-score [11],PBM binding z-score [12],PBM binding z-score [13],PBM binding z-score [14],PBM binding z-score [15],PBM binding z-score [16],PBM binding z-score [17],PBM binding z-score [18],PBM binding z-score [19],PBM binding z-score [20]
ATCTCTAGGTAGAGATAGTTCAGTGAATGCAAAT,-0.234,-0.0128,0.0165,-0.111,0.0975,0.178,0.258,0.0156,0.0243,0.104,-0.289,0.0847,0.624,0.987,0.293,0.338,0.253,0.641,0.194,0.242
GCGACTGGGGCAAAGCAGCTTACCATAAGGTTGG,-0.808,-0.965,-0.698,-0.42,-1.09,0.229,1,1.18,-0.326,0.688,4.53,3.13,-0.355,-0.462,-0.569,-0.681,-0.894,-0.835,-1.36,0.456
CCTACTGGGCCAAGGTCATTGTTCAGTCAAAGCA,2.83,3.04,1.28,2.99,-0.347,4.06,3.84,4.26,1.73,3.71,3.1,4.53,1.57,-0.159,3.54,3.62,1.49,3.79,-0.126,3.25
TAGCCTAGGGCATGGGCCAGTATACCACGCGAAC,-0.362,-0.149,-0.378,-0.666,-1.19,-0.188,0.658,0.665,-0.115,0.0783,-0.924,0.59,-0.344,-0.519,-0.284,-0.477,-0.557,0.0195,-0.519,1.33
CCTAATTGGTCAGGAGGTCACACACCGGATATGA,3.74,3.59,2.27,3.64,1.07,4.42,3.88,4.51,2.08,4.16,1.64,3.67,0.824,0.695,3.7,4.19,1.4,4.5,2.15,3.87
ACTAGCAGGCCAAGTGTCACTCAAGATTAGTCCG,-0.202,-0.345,-0.396,-0.372,-0.742,1.37,1.95,3.56,1.36,2.95,1.36,1.14,-0.753,-0.466,-0.0608,-0.239,-0.525,0.0332,-0.483,0.887
CCTTACGGGTAAAGGTTATAGCACGGGTGGTACG,1.2,1.69,0.37,1.19,-0.173,3.02,2.95,4.67,2.06,3.73,-0.138,1.7,-0.079,-0.348,1.08,1.1,0.1,2.04,0.398,1.82
CGTCCAAGGACAGAGAGGTCAGTGAATGCCGAGT,1.59,1.6,1.09,1.72,-0.627,2.13,0.584,0.665,-0.328,-0.223,0.0804,0.561,-0.629,-1.01,1.79,3.01,3.16,2.48,0.679,3.33
GCTAGTTGGTAAGTAAAAGGTCACACACCGGTCG,2.63,4.22,4.45,3.94,0.812,4.58,4.49,6.32,4.94,6.92,0.354,3.04,-0.0152,0.693,5.08,5.18,1.13,6.32,2.74,4.08
AGAACGAGGGCAGTGAGTTGATAGCACGGGTGGC,-0.476,-0.6,-0.882,-0.705,-0.698,0.144,0.647,-0.0577,-0.624,-0.408,2.18,1.32,0.223,-0.247,-0.315,0.372,2,-0.326,-0.462,1.6
ACAGACAGGTGATGAAGGTAACTCAGGCTATCAT,-0.17,-0.295,-0.208,-0.204,-0.527,0.152,0.816,-0.0244,-0.0108,-0.132,0.422,0.692,0.619,0.238,0.146,-0.153,0.282,0.117,0.425,0.236
TAGCCTAGGTCATGGGTCAGTATACCACGCGAAC,5.1,4,0.898,3.62,0.339,4.77,6.78,5.95,3.9,6.14,1.91,4.28,1.25,0.834,2.55,2.92,0.237,4.22,0.889,4.1
TCTGCTAGGTCAAAGATGGTCAGCTAATCTGCTA,3.55,3.06,0.0702,2.07,0.0441,3.73,3.32,4.37,2.61,3.76,4.67,3.96,0.246,0.394,0.4,1.59,-0.802,2.44,-0.95,3.83
CCTACTGAGCCATCAGGTCATTGATATCAACGTT,1.58,1.47,2.08,2.26,0.649,1.79,0.302,0.843,0.137,0.472,1.16,1.31,0.489,-0.632,2.1,2.1,1.55,2.21,1.53,1.81
CCTACTGGGCCACGAAAGGTCATGGATTCAGTGA,3.62,5.06,3.79,4.07,0.209,4.97,4.97,5.27,2.28,4.77,5.9,6.03,-0.103,-0.148,3.03,5.15,0.707,5.48,1.81,4.27
TCGAGTAGGTTGGTCGGGGCATTCAGCCAACATA,0.0024,-0.387,-0.443,-0.0412,-0.299,0.0379,-0.696,0.116,0.981,0.513,0.51,-0.219,-0.384,-1.1,-0.0818,0.102,-0.155,0.0862,-0.932,0.117
AGTCAAAGTTCAGGACGAGCTAACGTAAAGCACG,3.87,3.76,0.971,1.55,0.0911,3.08,4.04,4.89,2.01,4.19,-0.565,1.33,0.323,-0.197,1.5,1.98,0.743,1.88,0.728,4.11
AACTCTAGGTAAGACTCAGTTCAGTGAAGAACGC,-0.314,-0.0738,0.141,-0.191,-0.311,0.00216,0.00417,-0.304,-0.237,-0.258,1.6,0.848,0.278,-0.04,0.345,0.534,0.651,0.155,0.797,0.272
CTACCAAGGTGAACAAGATCGTTGATTACTATTC,0.605,0.479,-0.171,0.709,-0.457,1.31,0.756,0.973,0.161,0.606,2.44,2.36,0.247,0.79,0.484,0.24,-0.209,0.949,0.706,1.48
CCGACTGGGGCAAATGTTACCATACTCAGTACGA,0.0667,-0.122,0.0319,0.411,-0.698,2.25,4.31,5.16,3.62,5.18,4.63,3.74,0.00418,0.212,0.439,-0.402,-0.187,-0.273,-0.109,0.683
AGAATGAGGTTATTAAGTTCAGGGAATTGCGGTC,2.41,3.29,2.12,1.95,0.228,3.11,1.55,2.1,0.695,1.08,2.87,2.49,1.24,0.465,1.36,5.65,13.8,2.88,0.854,2.35
CCGACTGGGGCAAGGTTACCATGACGCACAGCCA,-0.0845,0.558,0.0292,0.445,-1.06,1.87,2.78,3.14,1.24,2.47,2.69,3.49,-0.7,-0.368,0.811,0.221,-0.439,0.851,-0.183,1.62
CCTAGTGGGTCAAGGTCACACACGCTATAGGTAC,5.66,4.37,1.16,3.95,0.411,5.54,8.69,7.42,5.3,6.95,6.82,8.11,2.26,1.37,4.57,4.75,1.48,5.41,2.82,4.87
ATCTGTAGGTAAAAGTTCAGTGAATCCCGAGGAT,0.442,1.21,0.955,0.989,0.43,4,8.09,7.62,7.35,8.71,1.88,3.51,0.891,0.681,1.13,2.01,1.1,2.07,1,2.38
CGTCAGAGTTCAAGGTAACGTAACAGAAAGCAGC,5.49,5.11,1.85,3.2,0.38,4.54,2.92,3.58,0.864,2.39,0.546,0.936,-0.0239,0.226,2.34,4.5,2.86,3.31,0.785,4.36
TCAAGTAGGTTAGGGGCATTCAGAATGGCGTCGA,0.99,0.718,0.21,1.28,0.587,2.19,2.64,3.58,3.71,3.65,4.59,3.94,0.0234,0.234,1.35,1,0.86,0.878,0.676,1.51
CCTAGTTGGTCAAGGGCACACACGCTATAGGTAC,0.355,0.541,0.134,0.385,-0.148,0.682,1.51,1.57,0.541,1.26,1.1,1.69,-0.275,0.0269,1.15,0.512,0.494,0.731,1.05,1.98
GCGACTGGGGCATCAGCAGGTTTCCATAACTTAA,-0.587,-0.452,-0.461,0.112,-0.629,0.353,0.32,0.386,-0.554,-0.228,3.74,2.62,-1.63,-0.793,0.145,-0.54,-0.0807,-0.096,-0.582,0.524
TCCTATAGGTAAATGCTAGGTGAAAGTCCGATCT,0.02,0.489,-0.157,0.379,-0.293,1.16,0.318,1.7,2.99,2.19,2.2,1.3,0.193,0.879,-0.495,0.0422,-0.266,0.694,0.208,0.523
